Assay results taken from PubChem BioAssay (EPA / NIEHS).
Inconclusive results are not listed. The source made the active and inactive calls. The calls were made as follows: active = hit-call score of the fitted dose curve at least 0.9, where 1 is the maximum; inconclusive = response in the unintended direction; inactive = score below 0.9.

These molecules were tested against Agonist Androgen Response Element (ARE), AR (gene 367) (UniProt P10275) (assay: OT_AR_ARELUC_AG_1440: Odyssey Thera (OT) 24-hour CHO-K1 Luciferase Assay for Agonist Androgen Response Element (ARE) (AID 2283379)).
Chain of Agonist Androgen Response Element (ARE), AR (gene 367) (P10275 whole entry, looked up): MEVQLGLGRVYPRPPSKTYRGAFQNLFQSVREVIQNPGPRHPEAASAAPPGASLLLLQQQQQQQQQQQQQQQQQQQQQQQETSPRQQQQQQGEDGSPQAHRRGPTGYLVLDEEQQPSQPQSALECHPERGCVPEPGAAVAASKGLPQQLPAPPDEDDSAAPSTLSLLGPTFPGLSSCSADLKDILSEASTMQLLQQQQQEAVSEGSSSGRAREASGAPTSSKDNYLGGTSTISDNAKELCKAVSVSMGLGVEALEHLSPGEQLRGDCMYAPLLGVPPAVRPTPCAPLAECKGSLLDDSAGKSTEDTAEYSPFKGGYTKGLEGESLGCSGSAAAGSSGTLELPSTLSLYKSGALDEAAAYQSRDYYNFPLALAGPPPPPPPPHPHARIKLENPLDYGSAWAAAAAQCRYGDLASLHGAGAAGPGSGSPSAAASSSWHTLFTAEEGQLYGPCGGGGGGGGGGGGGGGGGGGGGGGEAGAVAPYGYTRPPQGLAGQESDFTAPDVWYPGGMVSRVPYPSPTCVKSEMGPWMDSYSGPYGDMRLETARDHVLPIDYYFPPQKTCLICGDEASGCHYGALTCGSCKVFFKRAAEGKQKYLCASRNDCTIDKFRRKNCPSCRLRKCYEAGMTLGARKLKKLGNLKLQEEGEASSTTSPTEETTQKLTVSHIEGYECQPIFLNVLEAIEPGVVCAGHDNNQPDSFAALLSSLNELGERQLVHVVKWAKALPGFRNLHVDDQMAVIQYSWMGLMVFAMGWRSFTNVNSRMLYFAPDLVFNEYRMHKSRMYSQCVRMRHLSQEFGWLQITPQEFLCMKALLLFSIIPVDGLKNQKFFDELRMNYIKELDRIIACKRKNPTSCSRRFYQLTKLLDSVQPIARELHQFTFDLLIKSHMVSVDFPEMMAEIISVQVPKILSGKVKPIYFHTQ
Method: OT_AR_ARELUC_AG_1440 is a cell-based, single-readout assay that uses CHO-K1, a chinese hamster ovary cell line, with measurements taken at 24 hours after chemical dosing in a 384-well plate.OT_AR_ARELUC_AG_1440 is one of one assay component(s) measured or calculated from the OT_AR_ARELUC_AG_1440 assay. It is designed to make measurements of luciferase induction, a form of inducible reporter, as detected with bioluminescence signals by Luciferase technology.Data from the assay component OT_AR_ARELUC_AG_1440 was analyzed into 1 assay endpoint. This assay endpoint, OT_AR_ARELUC_AG_1440, was analyzed in the positive analysis fitting direction relative to DMSO as the negative control and baseline of activity. Using a type of inducible reporter, measures of receptor for gain-of-signal activity can be used to understand the reporter gene at the pathway-level as they relate to the gene AR. Furthermore, this assay endpoint can be referred to as a primary readout, because the performed assay has only produced 1 assay endpoint. To generalize the intended target to other relatable targets, this assay endpoint is annotated to the nuclear receptor intended target family, where the subfamily is steroidal.
To identify AR agonists, CHO-K1 cells are seeded into a white-walled/white-bottom 384-well plate, followed by treatment with compounds of interest or controls for 24 hours. A luciferase assay mix containing D-luciferin and ATP in PBS is then added to the cells and luminescence quantified on a Luminoskan (Thermo Scientific) luminometer. Modulation of this assay is quantified as an increase in mean luminescence intensity relative to vehicle controls. To evaluate specificity of the AR / ARE-luc assay, several known AR agonists, AR antagonists, and ER-selective compounds were also tested in 5-pt concentration-response format in a minimum of 7 assay plates. OT determined the reproducibility of DHT-induced AR/ARE-luc transcriptional activation with a total of seven 384-well plates run on 2 different days, for 24-h time frames. A minimum of 3 replicate wells were analyzed for each sample with 14 replicate wells for vehicle controls. Luminescence data were captured on the Luminoskan luminometer.
For `O=S1OC[C@@H]2[C@H](CO1)[C@]1(Cl)C(Cl)=C(Cl)[C@@]2(Cl)C1(Cl)Cl` (some centres undefined), the outcome was “inactive”.
With `COCCl` the AC50 was 1220 nM (active).
In the case of `CNC(=O)O/N=C/C(C)(C)S(C)(=O)=O`, the AC50 is reported as 623 nM (active).
With `O=C1c2ccccc2C(=O)C1C(=O)C(c1ccccc1)c1ccc(Cl)cc1` (centres undefined) the outcome was “inactive”.
With `Cc1cc(Cl)ccc1OCCCC(=O)O` the outcome was “inactive”.
With `C=CC(Cl)CCl` (centres undefined) the outcome was “inactive”.
For `O=S1(=O)OC(c2cc(Br)c(O)c(Br)c2)(c2cc(Br)c(O)c(Br)c2)c2ccccc21`, the AC50 was 214 nM (active).
`O=C(NC(=O)c1c(F)cccc1F)Nc1cc(Cl)c(OC(F)(F)C(F)C(F)(F)F)cc1Cl` (centres undefined) was tested, and the outcome was “inactive”.
For `O=C(CCl)Nc1ccccc1`, the outcome was “inactive”.
`N#CCC#N` was tested, and the outcome was “inactive”.
For `O=C(O)COc1cc(Cl)c(Cl)cc1Cl`, the outcome was “inactive”.
`O=[N+]([O-])c1ccc(Cl)c([N+](=O)[O-])c1` was tested, and the outcome was “inactive”.
In the case of `CC(C)N(C(=O)CCl)c1ccccc1`, the outcome is reported as “inactive”.
With `CC(=Cc1ccccc1)[N+](=O)[O-]` the outcome was “inactive”.
